Among the data in PubChem BioAssay AID652105 (National Center for Advancing Translational Sciences (NCATS), 2013) are max response values, retold here.

In all, about 330,000 compounds went through this assay and about 4,100 (1.2%) were called active. Another 2% or so got no clear call; they are omitted. Many of the other results were omitted from the sample, so actives are more common in it than they were. A number with no mark means an inactive call. The calls were made as follows: active = max response of -50% or lower; inconclusive = between -30% and -50%; inactive = -30% or higher.
% is scaled to controls: 0 for no effect and ±100 for the full control effect.

The target in the assay is Phosphatidylinositol 5-phosphate 4-kinase type-2 alpha (Homo sapiens) (UniProt P48426). Put plainly: qHTS for Inhibitors of phosphatidylinositol 5-phosphate 4-kinase (PI5P4K). Also: value at the top dose of about 77 µM. The following applies: PI5P4Kalpha enzyme, ADP-Glo luminescence, 60 min; active compounds read low. Summed up: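 Luminescence from ADP-Glo served as readout of PI5P4Kalpha activity in a qHTS format. Reaction: enzyme, substrate, compound, ATP at 5 microM final, 60 min at RT.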
Sequence of Phosphatidylinositol 5-phosphate 4-kinase type-2 alpha (Homo sapiens) (P48426 whole entry, looked up): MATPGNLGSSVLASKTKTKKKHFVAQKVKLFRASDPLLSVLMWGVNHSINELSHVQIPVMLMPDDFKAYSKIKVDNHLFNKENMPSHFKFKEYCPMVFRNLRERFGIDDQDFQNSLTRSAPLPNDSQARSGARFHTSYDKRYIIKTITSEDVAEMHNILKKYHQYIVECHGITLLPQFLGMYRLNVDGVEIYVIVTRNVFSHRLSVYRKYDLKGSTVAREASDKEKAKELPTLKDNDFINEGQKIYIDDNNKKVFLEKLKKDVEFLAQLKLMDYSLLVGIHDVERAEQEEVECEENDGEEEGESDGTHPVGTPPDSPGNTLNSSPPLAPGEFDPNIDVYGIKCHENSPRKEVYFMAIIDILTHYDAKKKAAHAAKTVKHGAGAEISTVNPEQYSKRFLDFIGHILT
(In general: qHTS replaces the single test concentration by a dilution series.)
For the compound `C[C@H]1CN([C@@H](C)CO)C(=O)c2cc(Br)cnc2O[C@H]1CN(C)S(=O)(=O)c1cccs1`, the max response is 6.03%. Take `O=c1[nH]c2cccnc2n1-c1ccc([N+](=O)[O-])cc1`: the max response is 3.06%. For `C=CS(=O)c1sc(Cl)c(N2CCOCC2)c1[N+](=O)[O-]` (stereo not drawn), the max response is -71.5% (active). On to `O=c1[nH]c(N2CCOCC2)nc2ccccc12`, for which the max response was -4.73%.

As for `Cc1ccccc1Nc1nnc(SCC(=O)c2cc3ccccc3o2)s1`, the max response was -19.3%.

As to `CC(=O)c1c(C)[nH]c(=S)c(C#N)c1-c1ccc(F)cc1`, the max response was -20.4%.

With `CC1Cc2[nH][nH]c(=O)c2C(C2CC2)O1` (stereo not drawn), the max response is 6.96%. For `O=C(Cc1ccc([N+](=O)[O-])cc1)N/N=C/c1ccco1`, the max response was -5.81%. In the case of `O=C(Nc1cc(Br)ccc1F)c1nc[nH]c1C(=O)NCc1ccccc1` it was 32.1%. On to `Cc1ccc2nc(-c3ccco3)c(Cc3cccc(Cl)c3)n2c1`, for which the max response was -20%. In the case of `CC(C)Cc1ccc(-c2cc3nc(NCc4cccc(Cl)c4)ccn3n2)cc1` it was 47.1%; in that of `Cc1csc(NC(=O)Nc2ccccc2[N+](=O)[O-])n1`, 3.76%.

`O=C(Cn1cnc2c(OCc3ccccc3)ncnc21)NCc1nc2ccccc2[nH]1`: the max response was -52.2% (active).

In the case of `CCOC(=O)C1C(C)C(C(C)(C)C)N(S(=O)(=O)c2ccc(C)cc2)C1c1ccccc1` (stereo not drawn), the max response was 6.25%. The value for `COC(=O)C1=C(C(=O)OC)C(c2cc([N+](=O)[O-])ccc2O)c2sc(=O)[nH]c2S1` (stereo not drawn) was -81% (active); that for `COc1cccc(CNC(=O)[C@@H]2CCCN2C(=O)[C@@H]2CCCN2C(=O)c2ccccc2)c1` was -1.24%; that for `O=c1oc2cc(O)ccc2cc1-c1ccc(F)cc1` was -58.1% (active). As to `COc1ccc(N(C(=O)c2cccnc2)S(=O)(=O)c2ccc3c(c2)n(C)c(=O)n3C)cc1`, the max response was -3.4%. As for `CCCCNC(=O)C[C@@H]1C[C@@]2(C(=O)OCC)CCC=C2N(Cc2ccco2)C1=O`, the max response was -0.539%. The value for `COc1ccc(-c2coc3c(C(=O)NC(C)C)cccc23)c(C)c1` was -1.18%; that for `O=C1NC[C@H](CCCCN2C[C@H](Cc3ccc(O)cc3)N(CC3CCCCC3)C(=O)C2=O)N(CCc2ccccc2)C1=O` was -0.0714%. Regarding `COc1ccc(OC)c(C(O)c2ncc(-c3cccc(C(F)(F)F)c3)[nH]2)c1` (stereo not drawn), the max response was -2.56%. Turning to `O=C(N/N=C\c1cc(Br)c(Br)o1)C1COc2ccccc2O1` (stereo not drawn), the max response was 1.1%. On to `Cc1ccc2[nH]cc(CCCN3C(=O)c4ccccc4C3=O)c2c1`, for which the max response is -7.36%. In the case of `CC(CNC(=O)Cn1cnc2c(OCc3ccccc3)ncnc21)c1ccccc1` (stereo not drawn) it was 2.34%; in that of `CCCCNC(=O)C[C@@H]1C[C@@]2(C(=O)OCC)CCC=C2N(Cc2cccc3ccccc23)C1=O`, 3.26%.

Regarding `Cc1ccccc1-c1nc(NC(C)C)nc2cc(-c3ccccc3)sc12`, the max response was 8.32%. In the case of `CC(=O)Nc1cc(-c2ccc(N3CCN(C)CC3)cc2)cn2c(-c3cccc(C(=O)N(C)C)c3)cnc12` it was 4.25%; in that of `CC1(Oc2ccccc2-c2ccno2)CCN(Cc2ccc(-c3ccccc3)o2)C1` (stereo not drawn), -1.74%.

For the compound `O=C(/C=C/c1ccc(F)cc1)NCCNC(=O)/C=C/c1ccc(F)cc1`, the max response was 3.31%.

In the case of `O=C(c1cccnc1)N(c1cc2sc(=O)oc2c2ccccc12)S(=O)(=O)c1ccccc1`, the max response was -69.2% (active).

With `O=S1(=O)CCN(C2CCCCCCCCCCC2)CC1`, the max response was 7.96%.

As for `CCOC(=O)[C@H]1Nc2ccc(Cl)cc2[C@@H]2[C@H]1C1CC(c3ccccc31)N2C(=O)OCc1ccccc1` (stereo partly drawn), the max response was 19.9%.

Consider `Cc1ccc(NC(=O)CC2S/C(=N/N=C3\CCCc4ccccc43)NC2=O)cc1` (stereo not drawn), for which the max response is 27.6%.

As to `Cc1nc(C(F)(F)F)ccc1C(=O)N1CCC1(C)C(=O)NS(=O)(=O)c1ccc(F)cc1F` (stereo not drawn), the max response was -1.9%. The value for `CC(C)NC(=O)Nc1ccc2c(c1)C(=O)N([C@H](C)CO)C[C@H](C)[C@@H](CN(C)Cc1ccc(C(F)(F)F)cc1)OCCCC[C@@H](C)O2` was 10.4%; that for `Cc1cc(NC(=O)Nc2ccccc2[N+](=O)[O-])no1` was -55.9% (active); that for `CN(C(=O)c1ccccn1)c1nnc(-c2ccccn2)s1` was 3.64%.

For the compound `CCC(=C/c1sc2ccc3ccccc3c2[n+]1C)/C=C1\Sc2ccc3ccccc3c2N1C`, the max response was -90.2% (active).

For `O=C(Nc1ccc2ccccc2c1[N+](=O)[O-])c1ccccc1`, the max response was -2.74%. In the case of `O=C(Cn1cnc2c(OCc3ccccc3)ncnc21)NCCCn1ccnc1` it was 1.01%; in that of `CN1CCN(C(=O)c2ccc(NC(=O)c3ccc(Br)o3)cc2)CC1`, -0.458%; in that of `CCOC(=O)c1sc(=S)n2c1[nH]c(=O)c1ccc(C(=O)OC)cc12`, -52.6% (active). The value for `CCC(CC)C(C(=O)NC1CCCC1)N1CCN(c2cc(C)nc3ccccc23)CC1` (stereo not drawn) was -1.13%; that for `O=C(NC(c1ccc(-c2ccccc2)cc1)c1cnccn1)C1CCN(CCOc2ccc(Cl)cc2Cl)CC1` (stereo not drawn) was 31%. For `Cc1cn([C@H]2C[C@H](O)[C@@H](/C=C/C(=O)NCCCc3ccccc3)O2)c(=O)[nH]c1=O`, the max response is -0.963%.

For `CCCCNC(=O)CN1C(=O)NC(Cc2ccccc2)(Cc2ccccc2)C1=O`, the max response was 0.277%. On to `Cc1nc(C(F)(F)F)ccc1C(=O)N1CCC1(C)C(=O)NS(=O)(=O)c1ccccc1Cl` (stereo not drawn), for which the max response was -2.74%. In the case of `COc1cccc2c(C)c(C(=O)O)[nH]c12`, the max response is -63.9% (active). Regarding `CC1(C(=O)NS(=O)(=O)c2cccs2)CCN1C(=O)Cc1ccc(-c2ccccc2)cc1` (stereo not drawn), the max response is -0.507%. In the case of `COC(=O)c1cccc(NC(=O)CSc2nc(C)cc(=O)[nH]2)c1` it was -26.1%; in that of `CC(C)(C)C1CCC(=O)N2CCC[C@]2(c2ccccc2)C1` (stereo partly drawn), -0.325%; in that of `O=[N+]([O-])c1ccc(N2CCSCC2)cc1O`, -3.3%.
